# Activity calls are given as the source filed them. Unless noted, how the calls were made is not given here.
# Assays:
# [1] = system: XIP peptide (Xip251-270) binding; test: small-molecule binders of XIP peptide, primary screen, biochemical, small-molecule microarray, fluorescence 635/667 nm, 0.1 µg/mL protein (AID 1182); details: fluorescent protein binding, 635 nm, higher = more signal, called active from +8 up or from −8 down
# XIP peptide (Xip251-270) = test: small-molecule binders of XIP peptide, primary screen, biochemical, small-molecule microarray, fluorescence 635/667 nm, 0.5 µg/mL protein (AID 1183); details: small-molecule microarray binding, fluorescence 635 nm; higher = more signal
# [2] = Plasmodium falciparum growth inhibition, primary screen, strain 3D7, DAPI fluorescence, 100 nL (AID 1184);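 further: parasites grown inside human red blood cells in medium with human serum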; details: P. falciparum 3D7 growth, 3 d, higher = more signal
# [3] = molecular target: Homeobox protein Hox-A13 (Mus musculus) (UniProt Q62424); test: inhibitors of HoxA13-DNA binding, primary screen, biochemical, fluorescence polarization, labeled oligonucleotide (AID 1185); details: 15 min, higher = more signal, called active from +8 up or from −8 down
# [4] = inhibitors of hydroxyurea-induced Chk1 phosphorylation, primary screen, imaging, HeLa, phospho-Chk1 antibody, percent positive cells (AID 1186); details: hydroxyurea-induced phospho-Chk1 immunofluorescence imaging, higher = more signal
# [5] = inhibitors of hydroxyurea-induced Chk1 phosphorylation, primary screen, imaging, HeLa, phospho-Chk1 nuclear intensity (AID 1187); details: hydroxyurea-induced phospho-Chk1 immunofluorescence imaging, higher = more signal
# Sequence of Homeobox protein Hox-A13 (Mus musculus) (Q62424 whole entry, looked up): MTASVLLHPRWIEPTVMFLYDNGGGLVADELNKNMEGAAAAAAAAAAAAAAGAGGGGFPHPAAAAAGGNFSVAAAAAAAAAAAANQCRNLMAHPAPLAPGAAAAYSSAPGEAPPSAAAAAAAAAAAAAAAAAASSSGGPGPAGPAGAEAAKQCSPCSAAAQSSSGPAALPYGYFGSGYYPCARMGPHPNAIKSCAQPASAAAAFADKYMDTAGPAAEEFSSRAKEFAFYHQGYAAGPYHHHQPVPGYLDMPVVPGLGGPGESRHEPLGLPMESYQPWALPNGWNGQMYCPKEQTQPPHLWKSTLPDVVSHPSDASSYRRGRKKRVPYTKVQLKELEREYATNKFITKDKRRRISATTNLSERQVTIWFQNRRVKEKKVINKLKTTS
SMILES,composite z-score [1],composite z-score (XIP peptide (Xip251-270)),z-score [2],z-score [3],z-score [4],z-score [5]
COCCOC(=O)N1C(=O)[C@@]2(c3cc(C#CC4(O)CCCCCC4)ccc31)[C@H](c1ccccc1OCCO)N1[C@H](c3ccccc3)[C@H](c3ccccc3)OC(=O)[C@H]1[C@@H]2C(=O)N1CCN(c2ncccn2)CC1,-0.0186 (inactive),0.744,-2.23,-0.571 (inactive),-0.353 (inactive),-0.189 (inactive)
C=C(COC)C(=O)CC[C@@H](OC(C)=O)c1ccc(CO)o1,0.861 (inactive),-0.0256,0.216,-3.72 (inactive),0.293 (inactive),0.384 (inactive)
CCOC(=O)C1=C[C@@H](C(C)(C)C)N(S(=O)(=O)c2ccc(C)cc2)[C@H]1c1ccc(F)cc1,0.475 (inactive),0.106,-1.92,-0.636 (inactive),-0.324 (inactive),-0.725 (inactive)
C[N+](C)(C)CCCCNC(=O)[C@H]1C[C@H]2C(=O)N3CCC[C@H]3C(=O)N2[C@H]1c1cccc(OCCO)c1,0.265 (inactive),-0.465,1.2,-2.27 (inactive),-0.302 (inactive),-0.124 (inactive)
O=C1c2ccccc2[C@](Cc2ccccc2I)(C(=O)NCCN2CCOCC2)[C@H](c2ccc(CO)cc2)N1Cc1ccccc1Cl,1.08 (inactive),0.862,-1.47,-4.29 (inactive),-0.206 (inactive),-0.183 (inactive)
CCC[C@@H]1C[C@@]1(CCC)[C@@H](NS(=O)(=O)c1cccc2cccnc12)c1ccc(Cl)cc1,0.0535 (inactive),-0.271,-0.586,-0.392 (inactive),0.555 (inactive),0.618 (inactive)
COC(=O)[C@@]1(Cc2ccc(OC)cc2)[C@H]2c3cc(C(=O)N(C)C)n(C)c3C[C@H]2CN1C(=O)c1ccccc1,-0.0515 (inactive),0.764,-1.4,-3.49 (inactive),-0.0095 (inactive),0.0799 (inactive)
CO[C@H]1O[C@H](CO)[C@@H](OC(=O)Nc2ccc(Oc3ccccc3)cc2)[C@H](OC(=O)Nc2ccc3c(c2)OCO3)[C@H]1OC(=O)Nc1ccc2c(c1)OCO2,0.69 (inactive),0.891,-2.33,-5.25 (inactive),-0.334 (inactive),-0.152 (inactive)
C=CC(=C)[C@H]1Oc2ccccc2S(=O)(=O)N2CCC[C@@H]12,0.323 (inactive),-0.253,-0.0753,-1.9 (inactive),0.142 (inactive),0.342 (inactive)
COc1ccc([C@H]2OC[C@@H]3C[C@@H](Cc4ccccc4)C(=O)N32)cc1,0.617 (inactive),0.0682,0.583,-1.06 (inactive),0.375 (inactive),0.0727 (inactive)
NC(=O)NCC#Cc1ccc2c(c1)[C@]1(C(=O)N2)[C@H](c2ccc(O)cc2)N2[C@H](c3ccccc3)[C@H](c3ccccc3)OC(=O)[C@H]2[C@@H]1C(=O)O,-0.211 (inactive),0.157,0.431,-5.27 (inactive),0.123 (inactive),0.094 (inactive)
Cc1ccc([C@@H]2C[C@@H](Sc3ccccc3)[C@H](C(=O)O)CN2S(=O)(=O)c2ccc(C)cc2)cc1,0.571 (inactive),0.8,-0.706,-7.26 (inactive),0.57 (inactive),0.498 (inactive)
CCCC[C@@H]1C[C@H]1[C@@H](NC(=O)c1ccccc1)c1ccc(C(=O)OC)cc1,-0.0225 (inactive),0.221,-0.0079,-3.64 (inactive),0.665 (inactive),0.454 (inactive)
C=C(COC)/C(=C/C[C@@H](OC(C)=O)c1ccc(OCCO)cc1)c1cnc2ccccc2c1,-0.263 (inactive),0.554,-3.23,-6.01 (inactive),0.136 (inactive),-0.201 (inactive)

# Reference: PubChem BioAssay
